From PubChem BioAssay AID1159580 (chemical genetic matrix, 2015)
The whole screen tested about 5,500 compounds, of which about 2,000 (36%) were called active. Inconclusive results (about 18%) are left out. Rule as the data show it: active = normalized growth mostly below about 0.91 (no sharp cut-off); inconclusive = no clear call, values can overlap the other calls; inactive = mostly above about 0.92. The list shows a part of the results.

Assay: chemical genetic growth profiling, strain panel (AID 1159580);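 also: tested at 20 µM; growth read once vehicle control cultures reached saturation at 30 °C; 1 = growth at the plate median or of vehicle wells; lower values mean less growth of the strain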
Conditions: growth OD

Measured: normalized growth

O=C(NCO)c1cccnc1
inactive: S. cerevisiae deletion strains, locus YJR075W, strain HOC1, active compounds read low 0.992 | S. cerevisiae deletion strains, locus YKL009W, strain mrt4, active compounds read low 0.984 | S. cerevisiae deletion strains, locus YKL068W, active compounds read low 0.974 | S. cerevisiae deletion strains, locus YKL085W, strain MDH1 (second series), active compounds read low 1 | S. cerevisiae deletion strains, locus YKL085W, strain MDH1, active compounds read low 1 | S. cerevisiae deletion strains, locus YKL160W, strain elf1, active compounds read low 1.01 | S. cerevisiae deletion strains, locus YKL190W, strain CNB1, active compounds read low 0.997 | S. cerevisiae deletion strains, locus YKR001C, strain vps1, active compounds read low 0.99 | S. cerevisiae deletion strains, locus YKR026C, strain gcn3, active compounds read low 1.01 | S. cerevisiae deletion strains, locus YKR091W, strain srl3, active compounds read low 1 | S. cerevisiae deletion strains, locus YLL001W, strain dnm1, active compounds read low 0.992 | S. cerevisiae deletion strains, locus YLL026W, active compounds read low 1 | S. cerevisiae deletion strains, locus YLL041C, strain sdh2, active compounds read low 1.01 | S. cerevisiae deletion strains, locus YLR027C, strain aat2, active compounds read low 1.01 | S. cerevisiae deletion strains, locus YLR039C, strain RIC1, active compounds read low 0.939 | S. cerevisiae deletion strains, locus YLR058C, strain SHM2, active compounds read low 0.986 | S. cerevisiae deletion strains, locus YLR102C, strain apc9, active compounds read low 0.985 | S. cerevisiae deletion strains, locus YLR113W, strain HOG1, active compounds read low 0.997 | S. cerevisiae deletion strains, locus YLR221C, strain rsa3, active compounds read low 1.01 | S. cerevisiae deletion strains, locus YLR258W, strain gsy2, active compounds read low 1.01 | S. cerevisiae deletion strains, locus YLR262C, strain YPT6 (second series), active compounds read low 0.995 | S. cerevisiae deletion strains, locus YLR262C, strain YPT6, active compounds read low 0.954 | S. cerevisiae deletion strains, locus YLR268W, strain sec22, active compounds read low 0.993 | S. cerevisiae deletion strains, locus YLR320W, strain mms22, active compounds read low 1 | S. cerevisiae deletion strains, locus YLR330W, strain CHS5, active compounds read low 0.981 | S. cerevisiae deletion strains, locus YLR342W, strain FKS1 (second series), active compounds read low 1.01 | S. cerevisiae deletion strains, locus YLR342W, strain FKS1, active compounds read low 1.01 | S. cerevisiae deletion strains, locus YLR357W, strain rsc2, active compounds read low 0.974 | S. cerevisiae deletion strains, locus YLR370C, strain arc18, active compounds read low 1.01 | S. cerevisiae deletion strains, locus YLR371W, strain rom2, active compounds read low 0.971 | S. cerevisiae deletion strains, locus YLR384C, strain iki3, active compounds read low 0.997 | S. cerevisiae deletion strains, locus YLR418C, strain cdc73, active compounds read low 1.03 | S. cerevisiae deletion strains, locus YML016C, strain PPZ1, active compounds read low 0.998 | S. cerevisiae deletion strains, locus YML032C, strain rad52, active compounds read low 0.975 | S. cerevisiae deletion strains, locus YML120C, strain ndi1, active compounds read low 1.01 | S. cerevisiae deletion strains, locus YML124C, strain tub3, active compounds read low 1 | S. cerevisiae deletion strains, locus YMR058W, strain fet3, active compounds read low 1 | S. cerevisiae deletion strains, locus YMR078C, strain ctf18, active compounds read low 0.993 | S. cerevisiae deletion strains, locus YMR125W, strain sto1, active compounds read low 0.997 | S. cerevisiae deletion strains, locus YMR129W, active compounds read low 0.987 | S. cerevisiae deletion strains, locus YMR205C, strain PFK2, active compounds read low 0.992 | S. cerevisiae deletion strains, locus YMR223W, strain ubp8, active compounds read low 0.988 | S. cerevisiae deletion strains, locus YMR231W, strain pep5, active compounds read low 1.01 | S. cerevisiae deletion strains, locus YMR263W, strain SAP30, active compounds read low 0.999 | S. cerevisiae deletion strains, locus YMR307W, strain GAS1, active compounds read low 1.08 | S. cerevisiae deletion strains, locus YNL067W, strain RPL9B, active compounds read low 0.995 | S. cerevisiae deletion strains, locus YNL071W, strain lat1, active compounds read low 1.02 | S. cerevisiae deletion strains, locus YNL128W, strain TEP1, active compounds read low 0.999 | S. cerevisiae deletion strains, locus YNL153C, strain GIM3, active compounds read low 1 | S. cerevisiae deletion strains, locus YNL183C, strain NPR1, active compounds read low 0.92 | S. cerevisiae deletion strains, locus YNL209W, strain ssb2, active compounds read low 0.999 | S. cerevisiae deletion strains, locus YNL233W, strain BNI4, active compounds read low 1.01 | S. cerevisiae deletion strains, locus YNL248C, strain rpa49, active compounds read low 1 | S. cerevisiae deletion strains, locus YNL250W, strain rad50, active compounds read low 0.983 | S. cerevisiae deletion strains, locus YNL271C, strain bni1, active compounds read low 0.978 | S. cerevisiae deletion strains, locus YNL298W, strain CLA4, active compounds read low 0.996 | S. cerevisiae deletion strains, locus YNL307C, strain MCK1, active compounds read low 0.993 | S. cerevisiae deletion strains, locus YNL322C, strain KRE1 (second series), active compounds read low 1.01 | S. cerevisiae deletion strains, locus YNL322C, strain KRE1, active compounds read low 0.986 | S. cerevisiae deletion strains, locus YNR049C, strain mso1, active compounds read low 1.01 | S. cerevisiae deletion strains, locus YNR052C, strain pop2, active compounds read low 0.984 | S. cerevisiae deletion strains, locus YOL006C, strain TOP1, active compounds read low 0.997 | S. cerevisiae deletion strains, locus YOL012C, strain htz1 0.887 | S. cerevisiae deletion strains, locus YOL147C, strain pex11, active compounds read low 0.988 | S. cerevisiae deletion strains, locus YOR001W, strain rrp6, active compounds read low 0.999 | S. cerevisiae deletion strains, locus YOR061W, strain CKA2, active compounds read low 0.991 | S. cerevisiae deletion strains, locus YOR069W, strain VPS5, active compounds read low 0.989 | S. cerevisiae deletion strains, locus YOR070C, strain gyp1, active compounds read low 1 | S. cerevisiae deletion strains, locus YOR080W, strain dia2, active compounds read low 1 | S. cerevisiae deletion strains, locus YOR083W, strain WHI5, active compounds read low 1 | S. cerevisiae deletion strains, locus YOR106W, strain vam3, active compounds read low 1.02 | S. cerevisiae deletion strains, locus YOR136W, strain idh2, active compounds read low 0.982 | S. cerevisiae deletion strains, locus YOR144C, strain elg1, active compounds read low 0.978 | S. cerevisiae deletion strains, locus YOR184W, strain ser1, active compounds read low 0.959 | S. cerevisiae deletion strains, locus YOR231W, strain MKK1, active compounds read low 0.98 | S. cerevisiae deletion strains, locus YOR265W, strain rbl2, active compounds read low 1.01 | S. cerevisiae deletion strains, locus YOR270C, strain vph1, active compounds read low 1.02 | S. cerevisiae deletion strains, locus YOR290C, strain snf2, active compounds read low 0.943 | S. cerevisiae deletion strains, locus YOR316C, strain cot1, active compounds read low 0.997 | S. cerevisiae deletion strains, locus YPL051W, strain arl3, active compounds read low 1 | S. cerevisiae deletion strains, locus YPL055C, strain LGE1, active compounds read low 1.02 | S. cerevisiae deletion strains, locus YPL078C, strain atp4, active compounds read low 1.01 | S. cerevisiae deletion strains, locus YPL106C, strain sse1, active compounds read low 0.998 | S. cerevisiae deletion strains, locus YPL240C, strain hsp82, active compounds read low 1.02 | S. cerevisiae deletion strains, locus YPL241C, strain CIN2, active compounds read low 0.958 | S. cerevisiae deletion strains, locus YPL256C, strain CLN2, active compounds read low 0.985 | S. cerevisiae deletion strains, locus YPR119W, strain clb2, active compounds read low 0.986 | S. cerevisiae deletion strains, locus YPR141C, strain kar3, active compounds read low 0.992 | S. cerevisiae deletion strains, locus YPR163C, strain tif3, active compounds read low 0.989 | S. cerevisiae deletion strains, locus YPR167C, strain met16, active compounds read low 1 | S. cerevisiae deletion strains, strain wtn01, active compounds read low 0.996 | S. cerevisiae strains, strain wild type, active compounds read low 0.986
